According to PubChem BioAssay AID489025 (Southern Research Specialized Biocontainment Screening …, 2010):
Out of some 2,300 compounds screened, about 790 (34%) were called active. No rule for the calls is given here. The list shows a part of the results. Entries with a potency or affinity are not part of this list.

Test: THP-1 cell cytotoxicity, dose response, cytotoxicity control for non-replicating M. tuberculosis project (AID 489025)
Conditions: THP-1 cell viability; series mostly up to 40 µM

Compound | outcome
CC(C)Cc1cc(C(=O)Nc2ccc(F)cc2F)no1 | inactive
O=C(Nc1ccc(F)cc1F)c1cc2ccccc2oc1=O | inactive
CCCNC(=O)NC(=O)COc1ccc(-c2ccc(C#N)cc2)cc1 | inactive
O=C(COc1ccc(-c2ccccc2)cc1)Nc1cccnc1 | inactive
O=C(NC(=S)Nc1ccc(F)cc1)C1CCCCC1 | inactive
CN(/N=C/c1ccc([N+](=O)[O-])o1)c1ccccc1 | inactive
CC1=CN2C(=N)/C(=C/c3ccc([N+](=O)[O-])o3)C(=O)N=C2S1 | inactive
CC(C)[C@H](NC(=O)c1ccc(Br)cc1)C(=O)NC1CCCCC1 | inactive
c1ccc(Nc2nc(-c3ccccn3)cs2)cc1 | inactive
COc1ccc(CCNc2nc(-c3ccccn3)cs2)cc1OC | inactive
CN1CCN(c2cc3c(cc2F)c(=O)c(C(=O)O)cn3CCF)CC1 | inactive
S=C1NC2(CCCC2)N=C1c1ccccc1 | inactive
CCOC(=O)c1csc(-c2snnc2C)n1 | inactive
COc1ccc(COC(=O)CCNC(=O)c2ccc(Cl)cc2)cc1 | inactive
COC(=O)COc1cccc(NC(=O)c2ccc(Cl)cc2)c1 | inactive
CC(C)N1CCc2c(sc(NC(=O)CCS(=O)(=O)c3ccccc3)c2C#N)C1 | inactive
CNC(=O)COC(=O)c1ccc(-c2nc3ccccc3s2)s1 | inactive
O=C(COc1ccc2ccccc2c1)NNC(=O)c1cccs1 | inactive
Cc1cc(Cl)ccc1OCCCC(=O)NO | inactive
Clc1cccc(CNCCNCc2cccc(Cl)c2)c1 | inactive

Compound | outcome
CC(Cc1cccs1)NC(=O)c1cccc(Cl)c1 (centres undefined) | inactive
Cc1ccc(NC(=O)COc2ccc3c(c2)CCC3)nc1 | inactive
CCOC(=O)COc1cc(O)c2c(=O)cc(-c3ccccc3)oc2c1 | inactive
COc1ccc(N2C(=O)C(F)(F)C2c2cccc(F)c2)cc1 (centres undefined) | inactive
COCCNC(=O)CC(=O)N/N=C/c1cccc(C(=O)OC)c1 | inactive
Cc1cc(C(=O)N/N=C/c2cccc(Cl)c2Cl)no1 | inactive
NC(=O)N/N=C\c1cc(Br)ccc1O | inactive
COC(=O)COc1cccc(/C=N/NC(=O)CCSc2ccccc2)c1 | inactive
Clc1ccccc1CSc1nnc([C@@H]2CCCN2)o1 | inactive
O=C(COC(=O)CCc1c[nH]c2ccccc12)Nc1ccc([N+](=O)[O-])cc1 | inactive
CC1N(C)c2cccc3cccc(c23)N1C | inactive
COC(=O)c1cccc(COC(=O)c2cc3ccccc3oc2=O)c1 | inactive
Cc1cc(Cl)ccc1NNC(=O)c1c(C)noc1C | inactive
O=C(NN=C1C2CC3CC1CC(Cl)(C3)C2)c1cccs1 | inactive
O=[N+]([O-])c1cc(N=Nc2ccc3ccccc3c2)ccc1O | inactive
Clc1cccc(/C=N\Nc2nccs2)c1 | inactive
O=C(COc1ccccc1)NNc1nc2ccccc2s1 | inactive
O=C(N/N=C/C=C/c1ccccc1[N+](=O)[O-])c1ccncc1 | inactive
O=C(NNc1nc2ccccc2s1)Nc1ccc(F)cc1 | inactive
